Data as given in the supplement of paper PMC9694430.

How the values were obtained:
Assay in all cases: thermal shift delta Tm vs DMSO control; higher = stronger stabilization (binding)
Settings in all cases: 12.5 µM; protein concentration 2 µM
[1] = system: LOC_OS01G01410-cb001
Method in brief: (§1)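 Rice kinase domain constructs, made in E. coli and purified, were placed in 96-well plates at 2 μM in 19.5 μl of 100 mM potassium phosphate pH 7.5, 150 mM NaCl, 10% glycerol and 5 × SYPRO Orange, with compound in DMSO. A temperature ramp from 25°C to 95°C at 0.05°C/s was used for differential scanning fluorimetry. The melting temperature shift is a triplicate mean compared with DMSO-only protein, derived from Boltzmann fits.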

[2] = system: LOC_OS01G02750-cb003
Method in brief: as §1

[3] = system: LOC_OS01G10900-cb004
Method in brief: as §1

[4] = system: LOC_OS01G13800-cb001
Method in brief: as §1

[5] = system: LOC_OS01G14860-cb001
Method in brief: as §1

[6] = system: LOC_OS01G21960-cb002
Method in brief: as §1

[7] = system: LOC_OS01G39600-cb002
Method in brief: as §1

[8] = system: LOC_OS01G48390-cb002
Method in brief: as §1

[9] = system: LOC_OS01G51400-cb002
Method in brief: as §1

[10] = system: T1, LOC_OS01G52050-cb004
T1 sequence (whole entry): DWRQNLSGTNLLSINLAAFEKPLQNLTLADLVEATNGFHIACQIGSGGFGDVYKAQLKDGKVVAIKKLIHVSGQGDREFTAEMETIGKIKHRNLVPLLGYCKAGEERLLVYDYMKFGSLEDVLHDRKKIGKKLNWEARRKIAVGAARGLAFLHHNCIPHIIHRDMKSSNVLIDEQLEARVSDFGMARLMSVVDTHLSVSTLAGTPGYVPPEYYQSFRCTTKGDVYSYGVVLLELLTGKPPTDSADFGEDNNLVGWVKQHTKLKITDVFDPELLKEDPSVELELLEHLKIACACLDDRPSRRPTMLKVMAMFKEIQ
Method in brief: as §1
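Note: purified Escherichia coli-expressed rice kinase domain construct.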

Row | Structure (SMILES) | thermal shift delta Tm [1] | thermal shift delta Tm [2] | thermal shift delta Tm [3] | thermal shift delta Tm [4] | thermal shift delta Tm [5] | thermal shift delta Tm [6] | thermal shift delta Tm [7] | thermal shift delta Tm [8] | thermal shift delta Tm [9] | thermal shift delta Tm [10]
1 | Cn1cc(-c2ccc3nnc(C(F)(F)c4ccc5ncccc5c4)n3n2)cn1 | 1.27 °C | -0.24 °C | 5.11 °C | 0.46 °C | 0.28 °C | 1.41 °C | 1.09 °C | 0.82 °C | 0.35 °C | 1.02 °C
2 | CCOc1cc2ncc(C#N)c(Nc3ccc(F)c(Cl)c3)c2cc1NC(=O)/C=C/CN(C)C [Pelitinib (EKB-569)] | 0.85 °C | 0.32 °C | 1.14 °C | 0.55 °C | 4.99 °C | 1.49 °C | 4.78 °C | 0.69 °C | 0.03 °C | 3.13 °C
3 | CNC(=O)c1ccc(-c2cnc3ncc(Cc4ccc5ncccc5c4)n3n2)cc1F | 0.07 °C | 0.51 °C | 0.48 °C | -0.08 °C | 0.29 °C | 0.73 °C | -0.03 °C | 0.24 °C | -0.03 °C | 0.32 °C
4 | CC(C)n1ncnc1-c1cn2c(n1)-c1ccc(O[C@@H](C)C(N)=O)cc1OCC2 | 0.47 °C | 1.25 °C | 0.08 °C | 0.67 °C | 0.28 °C | 0.8 °C | 0.74 °C | 0.6 °C | 0.1 °C | 0.31 °C
5 | CNC(=O)c1ccccc1Nc1cc(Nc2ccc(N3CCOCC3)cc2OC)ncc1C(F)(F)F | 0.48 °C | 1.23 °C | 0.53 °C | 1.17 °C | 1.05 °C | 1.09 °C | 0.34 °C | 0.58 °C | 0.74 °C | 5.73 °C
6 | Cc1nc(-c2cn3c(n2)-c2ccc(-c4cnn(C(C)(C)C(N)=O)c4)cc2OCC3)n(C(C)C)n1 [Taselisib (GDC 0032)] | 2.11 °C | -0.1 °C | 0.24 °C | 0.32 °C | -0.05 °C | 0.03 °C | -0.05 °C | 0.45 °C | 0.03 °C | 0.13 °C
7 | CNS(=O)(=O)Nc1nccc(Cc2c(C)c3ccc(Oc4ncccn4)cc3oc2=O)c1F | 0.15 °C | 1.63 °C | 0.11 °C | 0.82 °C | 0.18 °C | 0.68 °C | -0.07 °C | 0.47 °C | 0.47 °C | 0.66 °C
8 | CC(C)(C)NC(=O)c1cncn1C1CCN(c2ccc(-c3nnc(C(F)(F)F)o3)cn2)CC1 | 0.22 °C | 0.89 °C | 0.11 °C | -0.25 °C | 0.2 °C | 0.13 °C | -0.63 °C | 0.3 °C | 0.06 °C | 0.97 °C
9 | Cc1c(NC(=O)OC[C@@H]2COCCN2)cn2ncnc(Nc3ccc4c(cnn4Cc4cccc(F)c4)c3)c12 | 0.88 °C | -0.18 °C | 0.06 °C | 0.7 °C | 0.19 °C | 0.52 °C | 0.91 °C | 0.07 °C | 0.14 °C | 0.23 °C
10 | CCc1cccc(CC)c1NC(=O)N1Cc2[nH]nc(NC(=O)c3ccc(N4CCN(C)CC4)cc3)c2C1 | 0.31 °C | 0.54 °C | 0.87 °C | -0.49 °C | 0.31 °C | 0.34 °C | 2.21 °C | 0.01 °C | 0 °C | 0.17 °C
11 | CCN1/C(=C/C(C)=O)Sc2ccc(OC)cc21 | 0.21 °C | 0.62 °C | 0.24 °C | 0.6 °C | 1.92 °C | 1.17 °C | -0.62 °C | 0.54 °C | 0.02 °C | -0.01 °C
12 | CNC(=O)c1nn(C)c2c1C(C)(C)Cc1cnc(Nc3ccc(N4CCN(C)CC4)cc3)nc1-2 | 2.97 °C | 4.29 °C | 7.64 °C | -1.53 °C | 0.36 °C | 1.9 °C | 0.04 °C | 1.65 °C | 0.17 °C | 5.55 °C
13 | C[C@@]1(C(=O)Nc2ccc(F)nc2)CCCN1c1nc(Nc2cc(C3CC3)n[nH]2)c2cccn2n1 | 1.85 °C | 3.65 °C | 0.11 °C | 0.04 °C | 3.52 °C | 0.38 °C | 4.9 °C | 1.12 °C | 0.67 °C | 0.49 °C
14 | CC(C)(O)CNc1ncc(-c2ccnc(Nc3ccncc3)n2)c(CC2CC2)n1 [VPS34 inhibitor 1 (Compound 19, PIK-III analogue)] | 0.51 °C | 1.04 °C | 5.05 °C | 0.63 °C | 2.25 °C | 0.87 °C | 0.48 °C | 1.46 °C | 0.29 °C | 4.06 °C
15 | Cc1[nH]c(/C=C2\C(=O)Nc3ccc(S(=O)(=O)Cc4c(Cl)cccc4Cl)cc32)c(C)c1C(=O)N1CCC[C@@H]1CN1CCCC1 | 1.92 °C | 1.5 °C | 0.36 °C | 0.4 °C | 0.57 °C | 0.17 °C | 3.39 °C | 0.38 °C | -0.1 °C | 0.18 °C
16 | CC(C)(O)CNc1ncc(-c2ccnc(Nc3ccnc(Cl)c3)n2)c(CC2CC2)n1 | 0.77 °C | 0.82 °C | 4.56 °C | -0.19 °C | 2.06 °C | 0.91 °C | -0.42 °C | 0.33 °C | 0.19 °C | 0.5 °C
17 | CC(C)(C)S(=O)(=O)c1ccc2nccc(Nc3n[nH]c4ccc(F)cc34)c2c1 | 0.34 °C | 1.74 °C | 0.48 °C | -0.44 °C | 0.3 °C | 0.28 °C | 1.01 °C | 1.31 °C | 0.33 °C | 0.16 °C
18 | CCn1cc(-c2ccnc3[nH]c(-c4cccc(CN(C)C)c4)cc23)c(-c2ccc(NC(=O)N(C)C)cc2)n1 | 0.68 °C | 2.48 °C | 1.01 °C | 0.47 °C | 2.81 °C | 0.73 °C | 0.91 °C | 1.28 °C | 0.51 °C | 0.87 °C
19 | CNC(=O)c1ccccc1Nc1nc(Nc2ccc(N3CCOCC3)cc2OC)ncc1Cl | 0.74 °C | 1.05 °C | 1.53 °C | -0.3 °C | 0.28 °C | 0.37 °C | -6.71 °C | 0.8 °C | 0.36 °C | 1.17 °C
20 | C[C@H](NC(=O)c1c(N)nn2cccnc12)c1cc2cccc(C#Cc3cnn(C)c3)c2c(=O)n1-c1ccccc1 | -0.14 °C | 1.49 °C | -0.2 °C | 0 °C | 0.51 °C | 0.17 °C | 0.28 °C | 0.19 °C | 0.28 °C | 2.08 °C
